Values without a mark were called inactive. Calls of active or inactive are those of the source. Cut-off read from the data, not from the text of the source, unless noted: active = inhibition above about 30%; inactive = the rest.

The target of experiment [1] is Nuclear receptor coactivator 3 (Homo sapiens) (UniProt Q9Y6Q9). Kind of experiment: SRC3 coactivator transcriptional activity inhibitors, confirmation, cell-based, luminescence, quadruplicate (AID 588792;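 active = mean inhibition over 43.08%, the solvent-only control mean plus 3 SD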;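 note: 0% = DMSO treated cells and 100% = gossypol at 36 µM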). The settings on record: HEK293 GAL4-SRC3 luciferase reporter, at 3.6 µM, hits give high values. A general note: A reporter such as luciferase makes a cellular process visible.
Sequence of Nuclear receptor coactivator 3 (Homo sapiens) (Q9Y6Q9 whole entry, looked up, the tested form may be a part): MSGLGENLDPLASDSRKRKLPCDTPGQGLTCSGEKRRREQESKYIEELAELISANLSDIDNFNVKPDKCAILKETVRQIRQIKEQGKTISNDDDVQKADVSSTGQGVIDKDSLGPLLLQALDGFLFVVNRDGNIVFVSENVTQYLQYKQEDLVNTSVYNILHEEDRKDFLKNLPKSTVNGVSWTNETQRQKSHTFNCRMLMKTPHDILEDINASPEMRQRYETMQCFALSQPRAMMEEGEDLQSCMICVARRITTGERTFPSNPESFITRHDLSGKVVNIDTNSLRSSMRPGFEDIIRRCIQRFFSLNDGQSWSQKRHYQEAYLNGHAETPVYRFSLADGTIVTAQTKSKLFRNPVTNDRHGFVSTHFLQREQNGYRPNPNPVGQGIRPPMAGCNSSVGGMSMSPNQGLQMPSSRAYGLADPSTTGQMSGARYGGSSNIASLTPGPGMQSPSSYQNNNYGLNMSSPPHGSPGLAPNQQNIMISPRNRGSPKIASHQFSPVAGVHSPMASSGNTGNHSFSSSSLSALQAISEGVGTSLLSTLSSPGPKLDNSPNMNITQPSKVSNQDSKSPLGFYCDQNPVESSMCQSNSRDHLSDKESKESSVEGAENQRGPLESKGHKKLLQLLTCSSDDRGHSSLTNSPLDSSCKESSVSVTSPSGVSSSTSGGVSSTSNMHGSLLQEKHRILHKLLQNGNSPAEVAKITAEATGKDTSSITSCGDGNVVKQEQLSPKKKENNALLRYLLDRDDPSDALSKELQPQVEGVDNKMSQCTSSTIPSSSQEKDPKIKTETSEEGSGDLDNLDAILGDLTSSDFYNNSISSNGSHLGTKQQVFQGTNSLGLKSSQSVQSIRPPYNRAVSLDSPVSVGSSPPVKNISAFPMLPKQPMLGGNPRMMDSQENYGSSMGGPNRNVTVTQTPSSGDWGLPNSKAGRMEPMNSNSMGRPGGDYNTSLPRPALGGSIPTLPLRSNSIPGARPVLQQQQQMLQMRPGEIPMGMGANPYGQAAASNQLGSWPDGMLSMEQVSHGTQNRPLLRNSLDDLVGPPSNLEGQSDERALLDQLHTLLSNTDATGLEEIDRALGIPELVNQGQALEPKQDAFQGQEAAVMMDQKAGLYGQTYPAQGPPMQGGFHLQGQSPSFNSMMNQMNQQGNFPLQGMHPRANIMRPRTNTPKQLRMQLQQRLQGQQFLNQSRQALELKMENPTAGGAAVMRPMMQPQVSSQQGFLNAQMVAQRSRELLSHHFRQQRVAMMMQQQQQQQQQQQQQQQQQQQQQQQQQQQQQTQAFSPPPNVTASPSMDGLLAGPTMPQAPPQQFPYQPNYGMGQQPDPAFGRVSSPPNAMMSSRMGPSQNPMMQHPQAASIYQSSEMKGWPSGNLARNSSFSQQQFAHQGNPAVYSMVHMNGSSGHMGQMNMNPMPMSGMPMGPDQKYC

Experiment [2] concerns transactivating tegument protein VP16 (Human herpesvirus 1), Gal4-VP16 luciferase reporter. Description: VP16 transactivation inhibitors, counter-screen for SRC3 inhibitor project, cell-based, luminescence, high throughput (AID 588794). The settings on record: mammalian cells, VP16-driven luciferase reporter luminescence; at 3.6 µM; hits give high values.
Experiment [3] concerns transactivating tegument protein VP16 (Human herpesvirus 1). Description: VP16 transactivation reporter inhibitors, counter-screen for SRC2 inhibitor project, cell-based, luminescence, single concentration (AID 652007; in the data active = inhibition above about 36%). The settings on record: cell-based VP16 transactivation luciferase reporter, at 8.9 µM, hits give high values. On the technique in general: The purpose of a counterscreen is to sort out artefacts and off-target activity.

The target of experiment [4] is Nuclear receptor coactivator 2 (Homo sapiens) (UniProt Q15596). Description: SRC2 coactivator transcriptional activity inhibitors, confirmation, cell-based, luminescence, HEK293, triplicate (AID 652008;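 active = mean inhibition above 46.5%, the solvent-only control mean plus 3 SD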;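 note: 0% = DMSO-treated cells and 100% = Gossypol at 36 µM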). The settings on record: HEK293 GAL4-SRC2 luciferase reporter, at 8.9 µM, hits give high values.
Sequence of Nuclear receptor coactivator 2 (Homo sapiens) (Q15596 whole entry, looked up, the tested form may be a part): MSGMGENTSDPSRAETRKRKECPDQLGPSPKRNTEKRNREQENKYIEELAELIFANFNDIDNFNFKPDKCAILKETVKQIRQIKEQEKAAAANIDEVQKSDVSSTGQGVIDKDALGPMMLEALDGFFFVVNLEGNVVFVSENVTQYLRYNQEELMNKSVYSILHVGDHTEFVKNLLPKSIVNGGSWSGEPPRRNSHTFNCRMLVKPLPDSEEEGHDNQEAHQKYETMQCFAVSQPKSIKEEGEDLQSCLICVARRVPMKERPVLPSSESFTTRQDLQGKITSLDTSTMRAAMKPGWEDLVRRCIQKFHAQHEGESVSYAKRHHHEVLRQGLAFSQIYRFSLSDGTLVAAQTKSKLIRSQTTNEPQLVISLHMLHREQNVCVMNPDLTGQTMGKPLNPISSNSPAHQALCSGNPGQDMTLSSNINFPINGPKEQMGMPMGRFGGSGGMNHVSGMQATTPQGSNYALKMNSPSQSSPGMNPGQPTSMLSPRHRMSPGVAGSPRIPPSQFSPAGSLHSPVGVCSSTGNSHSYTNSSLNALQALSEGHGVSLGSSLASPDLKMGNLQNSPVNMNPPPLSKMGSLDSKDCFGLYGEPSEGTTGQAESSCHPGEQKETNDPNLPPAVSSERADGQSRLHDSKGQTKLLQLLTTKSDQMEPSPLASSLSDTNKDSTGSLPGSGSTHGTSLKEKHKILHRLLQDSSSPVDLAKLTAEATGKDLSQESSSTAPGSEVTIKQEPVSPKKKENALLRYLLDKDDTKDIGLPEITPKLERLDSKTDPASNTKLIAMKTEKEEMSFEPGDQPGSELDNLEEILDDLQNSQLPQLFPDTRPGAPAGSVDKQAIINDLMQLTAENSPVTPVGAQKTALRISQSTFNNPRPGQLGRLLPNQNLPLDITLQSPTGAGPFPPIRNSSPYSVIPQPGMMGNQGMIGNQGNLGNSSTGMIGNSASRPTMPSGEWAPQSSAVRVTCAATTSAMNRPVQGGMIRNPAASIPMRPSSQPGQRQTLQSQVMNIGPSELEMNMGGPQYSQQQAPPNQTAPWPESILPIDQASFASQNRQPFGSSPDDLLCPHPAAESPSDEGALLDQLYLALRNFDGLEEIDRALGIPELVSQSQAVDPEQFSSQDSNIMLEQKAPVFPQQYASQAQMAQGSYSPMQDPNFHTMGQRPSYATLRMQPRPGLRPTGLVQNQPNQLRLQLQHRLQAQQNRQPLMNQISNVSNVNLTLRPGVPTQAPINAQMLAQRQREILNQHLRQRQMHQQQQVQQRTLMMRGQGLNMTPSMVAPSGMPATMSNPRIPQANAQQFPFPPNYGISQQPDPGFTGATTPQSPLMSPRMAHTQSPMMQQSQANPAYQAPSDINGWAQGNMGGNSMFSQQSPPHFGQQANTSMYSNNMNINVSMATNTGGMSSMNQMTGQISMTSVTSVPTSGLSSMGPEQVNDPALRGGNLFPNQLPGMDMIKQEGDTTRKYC

One may read the inhibition as the change of the read-out against control, counted positive when it falls. As for `O=C(c1ccc(F)cc1)C(CN1CCOCC1)c1ccccc1` (stereo unspecified), the inhibition in experiment [1] was 44.1% (active); in experiment [2], 55.9% (active); in experiment [3], 35%; in experiment [4], 82.6% (active).

For `O=C(/C=C/c1ccccc1)CC(O)(c1ccccc1)C(F)(F)C(F)F` (stereo unspecified), the inhibition is 11% in experiment [1], 4.32% in experiment [2], 7.22% in experiment [3] and 19.9% in experiment [4].

Take `Cc1nn(C)cc1C(C)NC(=O)c1cc(COc2cccc3cnccc23)on1` (stereo unspecified): the inhibition is 18.6% in experiment [1], 24.9% in experiment [2], -5.71% in experiment [3] and 33.3% in experiment [4].

Take `O=C(C1=C(c2ccccc2)C(=O)c2ccccc2C1=O)c1ccccc1`: the inhibition is 93.3% (active) in experiment [1], 90.4% (active) in experiment [2], 63.8% (active) in experiment [3] and 66.4% (active) in experiment [4].

As for `O=C(O)CCCCCN1C(=O)CSC1=S`, the inhibition was -1.77% in experiment [1], 2.06% in experiment [2], -0.37% in experiment [3] and 7.01% in experiment [4].

With `O=C(Cc1ccc(Cl)cc1)c1c[nH]c(C(=O)NCc2cccnc2)c1`, the inhibition in experiment [1] is 95.9% (active); in experiment [2], 56% (active); in experiment [3], 93.5% (active); in experiment [4] it was 95.2% (active).

For `Cc1ccc(/C=C2\SC(=S)N(CCCC(=O)Nc3ccc(O)cc3)C2=O)cc1`, the inhibition in experiment [1] is 18.4%; in experiment [2], 10.3%; in experiment [3], 36.9% (active); in experiment [4] it was 69.4% (active).

Turning to `Cc1nnc(SC(=O)N2c3ccccc3Sc3ccccc32)s1`, the inhibition is 80.8% (active) in experiment [1], 28.2% in experiment [2], 37.9% (active) in experiment [3] and 60.4% (active) in experiment [4].

As for `Cn1c(/C=C/c2ccc(Br)cc2)c([N+](=O)[O-])c(=O)n(C)c1=O`, the inhibition was 45.2% (active) in experiment [1], 47.8% (active) in experiment [2], 15.8% in experiment [3] and 40.7% in experiment [4].

With `O=S(=O)(/C(=C/c1ccc(C(F)(F)F)cc1)c1nc2ccccc2[nH]1)c1ccccc1`, the inhibition in experiment [1] is 61.5% (active); in experiment [2] it was 58.3% (active); in experiment [3], 71.8% (active); in experiment [4], 30.6%.

With `O=C(c1ccc(S(=O)(=O)c2ccc(F)cc2)c([N+](=O)[O-])c1)N1CCCCCC1`, the inhibition in experiment [1] is 11.4%; in experiment [2], 18.9%; in experiment [3] it was 15.7%; in experiment [4], 29.9%.

Take `CCc1ccc(/C=C/C(=O)c2c(C)cc(C)[nH]c2=O)cc1`: the inhibition in experiment [1] is 55.5% (active); in experiment [2] it was 50.1% (active); in experiment [3], 17.5%; in experiment [4], 40.1%.

Turning to `COc1ccc(NC(=O)/C(Cl)=C(/Cl)S(=O)(=O)Cc2ccccc2)cn1`, the inhibition was -15.3% in experiment [1], 8.74% in experiment [2], 80.4% (active) in experiment [3] and 72.4% (active) in experiment [4].

Consider `O=C(NC(CSCc1ccccc1)C(=O)N/N=C/c1ccc(O)cc1O)c1ccc([N+](=O)[O-])cc1` (stereo unspecified), for which the inhibition in experiment [1] was 31.7%; in experiment [2] it was 34.8% (active); in experiment [3], -26.8%; in experiment [4], 8.58%.

With `Cc1cc(C)cc(OCC(=O)NCC2CCCO2)c1` (stereo unspecified), the inhibition is 18.4% in experiment [1], -9.18% in experiment [2], -1.96% in experiment [3] and 28.9% in experiment [4].

As to `COc1ccc(-c2csc3ncnc(NCCN4CCOCC4)c23)cc1`, the inhibition in experiment [1] was 34.1%; in experiment [2], 37.6% (active); in experiment [3], 0.34%; in experiment [4], 41.1%.

For `CC(C)(C)c1ccc(-c2noc(CCC(=O)Nc3cccnc3)n2)cc1`, the inhibition in experiment [1] was 41%; in experiment [2], 25.7%; in experiment [3], 67.8% (active); in experiment [4] it was 80.8% (active).

With `O=C(N[C@@H](Cc1ccccc1)C(=O)CCl)OCc1ccccc1`, the inhibition in experiment [1] was 31.5%; in experiment [2] it was 40.4% (active); in experiment [3], 64.2% (active); in experiment [4], 69.3% (active).

Turning to `CCCCCCCN(c1ccccc1)[C@@H]1C[C@H]2CCCC(=O)N3CC[C@@H](C1)[C@@H]23`, the inhibition was 6.93% in experiment [1], 30.5% (active) in experiment [2], 25% in experiment [3] and 35% in experiment [4].

Take `COc1ccc2nc(C)cc(Sc3nc4ccccc4s3)c2c1`: the inhibition in experiment [1] was 28.2%; in experiment [2] it was 18.1%; in experiment [3], 26%; in experiment [4] it was 51.3% (active).

Consider `COCC1CCN(C(=O)c2cc(COc3cccc4cnccc34)on2)CC1`, for which the inhibition is 11.1% in experiment [1], 37.7% (active) in experiment [2], 3.58% in experiment [3] and 43.1% in experiment [4].

As to `CC(=O)Nc1ccc(NC2=C/C(=N/S(=O)(=O)c3cccs3)c3ccccc3C2=O)cc1`, the inhibition was 3.29% in experiment [1], 9.98% in experiment [2], 9.81% in experiment [3] and 49.5% (active) in experiment [4].

As for `COc1ccc(/C=C/C(=O)c2ccc3c4c(cccc24)CC3)cc1OC`, the inhibition was 21.5% in experiment [1], 25.6% in experiment [2], 25.2% in experiment [3] and 67.6% (active) in experiment [4].

As to `O=c1cc(CCl)nc(Cc2c(Cl)cccc2Cl)[nH]1`, the inhibition is 21.2% in experiment [1], -8.27% in experiment [2], 16.8% in experiment [3] and 54.1% (active) in experiment [4].

For the origin of these results see PubChem BioAssay.
